31 compounds from PubChem BioAssay (Tox21) can be followed below.

The target of test [1] is Luciferin 4-monooxygenase (Photinus pyralis) (UniProt P08659). Kind of test: qHTS assay to identify small molecule inhibitors of firefly luciferase (AID 1224835). Also: nearly all actives have a fitted effect of over 25% in size. As to activity change, negative = inhibition: series mostly up to about 120 µM. The method in brief:
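Inhibition of purified Photinus luciferase is measured by luminescence. Substrate levels (D-luciferin, ATP) sit at their KM values. Each compound is tested in a concentration series.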
A general note: Quantitative high-throughput screening tests each substance at several concentrations.

A short description of test [2]: qHTS assay to identify small molecule agonists of the constitutive androstane receptor (CAR) signaling pathway - cell viability counter screen (AID 1224836). Also: nearly all actives have a fitted effect of over 45% in size. As to viability change, negative = cytotoxic: series mostly up to about 92 µM. The essentials:
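Cells were seeded and incubated 4 hrs. Compounds were added across 15 concentrations together with PK11195 at 0.75 uM final. Plates were incubated 23 hrs at 37 C. CellTiter-Fluor was added and fluorescence measured.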

A short description of test [3]: qHTS assay to identify small molecule antagonists of the constitutive androstane receptor (CAR) signaling pathway - cell viability counter screen (AID 1224837). Also: nearly all actives have a fitted effect of over 45% in size. As to activity change, negative = cytotoxicity: series mostly up to about 92 µM. The essentials:
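To flag cytotoxic false antagonists, HepG2 hCAR/CYP2B6-2.2kb cells were treated 23 hr with 15-concentration compound series and 50 nM CITCO at 37 C/5% CO2; CellTiter-Fluor fluorescence was the measured end point.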

The target in test [4] is Nuclear receptor subfamily 1 group I member 3 (Homo sapiens) (UniProt Q14994). Kind of test: qHTS assay to identify small molecule antagonists of the constitutive androstane receptor (CAR) signaling pathway (AID 1224838).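 Also: HepG2 cells stably expressing hCAR with CYP2B6 luciferase reporter stimulated by CITCO; nearly all actives have a fitted effect of over 40% in size.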 The essentials:
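Human hepatoma HepG2 cells expressing hCAR and a CYP2B6 promoter (2.2 kb) luciferase construct; compound titration (15 points) with 50 nM CITCO final, 24 h at 37 C/5% CO2; luminescence via ONE-Glo after 30 min at room temperature.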

Test [5] shares this target. Kind of test: qHTS assay to identify small molecule agonists of the constitutive androstane receptor (CAR) signaling pathway (AID 1224839). Also: nearly all actives have a fitted effect of over 15% in size.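 As to activation: HepG2 cells stably carrying human CAR and a CYP2B6 luciferase reporter; series mostly up to about 92 µM.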 The method in brief: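 Cells were plated and incubated 4 hrs, then dosed with compounds at 15 concentrations. PK11195 was added to 0.75 uM final. After 24 hrs at 37 C, luciferase luminescence was measured.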
Test [6] in a line: qHTS assay to identify small molecule antagonists of the estrogen related receptor signaling pathway with the pleiotropic PPARgamma coactivator (PGC) from Tox21 10K library - cell viability counter screen (AID 1224840; active = well fitted cell-killing curve with a large enough effect in the repeat runs, not every such curve was filed as active; also: nearly all actives have a fitted effect of over 40% in size). The method in brief:
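Seeded PGC/ERR cells (2,000/well, 6 h, 37 C/5% CO2) get compound by pin tool; 17.5 h incubation at 37 C; CellTiter-Fluor added, 30 min, fluorescence measured.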

Test [7] has as its target Thyrotropin receptor (Homo sapiens) (UniProt P16473). Description: qHTS assay to identify small molecule agonists of the thyroid stimulating hormone receptor (TSHR) signaling pathway (AID 1224843; calls by dose curve; also: nearly all actives have a fitted effect of over 45% in size). The essentials:
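Agonist activity read as cAMP rise via d2/cryptate HTRF competition, 1 h room-temperature detection, in HEK293 cells expressing TSHR. Fifteen-point titrations, each run in triplicate, with a 30 min room-temperature incubation beforehand.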

Test [8] in a line: qHTS assay to identify small molecule agonists of the hypoxia (HIF-1) signaling pathway - cell viability counter screen (AID 1224844; calls by dose curve; also: nearly all actives have a fitted effect of over 50% in size). The essentials:
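HRE-bla ME-180; 0.5% dFBS; cpd 17 h, 37C, 5% CO2; CellTiter-Glo lum., 30 min RT, post-FRET read, same wells.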

A short description of test [9]: qHTS assay to identify small molecule antagonists of the estrogen related receptor signaling pathway with the pleiotropic PPARgamma coactivator (PGC) from Tox21 10K library (AID 1224841; call rule not given here; also: actives are mostly falling curves and most rising ones were filed inactive; nearly all actives have a fitted effect of over 50% in size). The method in brief:
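Test chemicals dissolved in DMSO were applied to pre-incubated (6 h) PGC/ERR cells at 2,000 cells/well for an 18 h, 37 C treatment; reporter luminescence was then read using One-Glo.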

A short description of test [10]: qHTS assay to identify small molecule agonists of the estrogen related receptor signaling pathway with the pleiotropic PPARgamma coactivator (PGC) from Tox21 10K library (AID 1224842). Also: nearly all actives have a fitted effect of over 15% in size. The method in brief: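 Luminescence from One-Glo (30 min, room temperature) measured after PGC/ERR cells had 18 h at 37 C with pinned compound (23 nL in DMSO). Cells had been seeded at 2,000 per well and pre-incubated 6 h.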

Results filed as inconclusive are left out. Where a structure was tested more than once in an assay, its records may differ in their call. The source made the active and inactive calls. Unless noted, calls follow the shape of the dose curve; as a rule, active = well fitted curve in the direction sought with a large enough effect in the repeat runs; inconclusive = weak or mixed curves; inactive = no such curve, though single readings can be large; an effect the other way counts as inactive or inconclusive.
% is scaled to controls: 0 for no effect and ±100 for the full control effect; potency is read from the fitted curve at half-maximal effect.

Sequence of Luciferin 4-monooxygenase (Photinus pyralis) (P08659 whole entry, looked up): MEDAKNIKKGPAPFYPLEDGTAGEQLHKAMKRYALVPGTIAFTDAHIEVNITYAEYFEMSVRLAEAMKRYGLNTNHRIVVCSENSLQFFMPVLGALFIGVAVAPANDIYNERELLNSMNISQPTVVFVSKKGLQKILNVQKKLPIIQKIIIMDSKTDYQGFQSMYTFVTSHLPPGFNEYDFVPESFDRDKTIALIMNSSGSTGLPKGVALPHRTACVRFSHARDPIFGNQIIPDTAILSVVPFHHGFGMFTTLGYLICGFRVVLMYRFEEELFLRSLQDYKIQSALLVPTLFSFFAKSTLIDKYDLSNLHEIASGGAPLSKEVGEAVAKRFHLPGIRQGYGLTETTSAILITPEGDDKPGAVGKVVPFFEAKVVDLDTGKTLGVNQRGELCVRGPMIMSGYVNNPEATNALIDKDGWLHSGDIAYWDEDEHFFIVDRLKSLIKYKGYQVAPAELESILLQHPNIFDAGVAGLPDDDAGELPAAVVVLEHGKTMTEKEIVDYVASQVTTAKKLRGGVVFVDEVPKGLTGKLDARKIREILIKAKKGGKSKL
Sequence of Thyrotropin receptor (Homo sapiens) (P16473 whole entry, looked up): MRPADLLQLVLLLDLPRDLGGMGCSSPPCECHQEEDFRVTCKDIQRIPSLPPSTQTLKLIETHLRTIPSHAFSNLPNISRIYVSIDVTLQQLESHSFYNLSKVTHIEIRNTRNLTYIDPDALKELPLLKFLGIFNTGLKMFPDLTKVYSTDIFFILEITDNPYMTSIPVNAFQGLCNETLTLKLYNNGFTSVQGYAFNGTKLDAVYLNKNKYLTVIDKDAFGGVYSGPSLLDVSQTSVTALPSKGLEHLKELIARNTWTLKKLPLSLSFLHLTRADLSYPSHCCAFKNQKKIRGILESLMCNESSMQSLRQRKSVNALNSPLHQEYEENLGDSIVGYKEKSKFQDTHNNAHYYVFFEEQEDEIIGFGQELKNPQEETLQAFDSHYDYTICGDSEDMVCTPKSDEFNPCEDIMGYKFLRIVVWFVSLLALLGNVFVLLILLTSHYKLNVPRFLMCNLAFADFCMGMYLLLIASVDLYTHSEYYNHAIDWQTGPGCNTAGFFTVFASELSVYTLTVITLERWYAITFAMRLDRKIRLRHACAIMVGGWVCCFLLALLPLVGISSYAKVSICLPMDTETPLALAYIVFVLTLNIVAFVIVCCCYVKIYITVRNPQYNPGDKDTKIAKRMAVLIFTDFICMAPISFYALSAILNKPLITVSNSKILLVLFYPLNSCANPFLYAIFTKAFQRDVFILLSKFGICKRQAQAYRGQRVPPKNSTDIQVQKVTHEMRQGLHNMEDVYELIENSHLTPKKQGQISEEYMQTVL
Sequence of Nuclear receptor subfamily 1 group I member 3 (Homo sapiens) (Q14994 whole entry, looked up): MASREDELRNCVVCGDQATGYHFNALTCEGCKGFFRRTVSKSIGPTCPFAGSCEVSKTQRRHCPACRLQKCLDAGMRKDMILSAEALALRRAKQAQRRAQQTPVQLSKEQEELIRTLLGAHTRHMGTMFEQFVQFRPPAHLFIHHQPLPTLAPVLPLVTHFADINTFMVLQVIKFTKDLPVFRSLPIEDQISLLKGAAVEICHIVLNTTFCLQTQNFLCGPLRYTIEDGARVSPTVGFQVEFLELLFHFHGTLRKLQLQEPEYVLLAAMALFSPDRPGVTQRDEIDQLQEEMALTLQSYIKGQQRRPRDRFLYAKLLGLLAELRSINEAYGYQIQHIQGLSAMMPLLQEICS

For the compound `CCOP(O)OCC`, the Potency entry in test [1], in test [2], in [3], in test [4], in test [5] and in test [6] was “inactive” each time. Moreover, the Potency result in [7] and in test [8] was “inactive” each time.
As for `O=C(CBr)OCc1ccccc1`, the Potency entry in test [1], in test [2], in test [3], in [4], in [5] and in test [6] was “inactive” in each case. In test [8], the Potency result was “inactive”.
`CCCN(CCCl)c1c([N+](=O)[O-])cc(C(F)(F)F)cc1[N+](=O)[O-]`: the Potency result in test [1], in test [2], in [3], in test [4], in test [6] and in test [9] was “inactive” throughout. In addition, the Potency entry in [10] and in test [8] was “inactive” throughout. In test [7], the Potency was 1.93 µM (active).
With `C[C@@H]1CC[C@H]2[C@@H](C)C(=O)O[C@@H]3O[C@@]4(C)CC[C@@H]1[C@]32OO4`, the Potency result in test [1], in [2], in test [3], in test [4], in test [6] and in test [10] was “inactive” each time. Besides, the Potency entry in test [7] and in test [8] was “inactive” in each case. Moreover, the Potency in [9] is 1.88 µM (active).
For `ClCCCCBr`, the Potency entry in test [1], in test [2], in [3], in [4], in [5] and in [8] was “inactive” each time.
Consider `Brc1ccccc1`, for which the Potency result in [1], in test [2], in [3], in test [4], in test [5] and in test [6] was “inactive” in each case. Besides, the Potency result in test [7] and in [8] was “inactive” each time.
`CCN(C)N=O`: the Potency result in test [1], in test [2], in [3], in [4], in test [5] and in test [6] was “inactive” each time. Further, the Potency entry in test [8] was “inactive”.
Turning to `CC(C)(C)c1cc([N+](=O)[O-])cc([N+](=O)[O-])c1O`, the Potency is 70.8 µM (active) in test [1]; 13.6 µM (active) in test [2]; 15.3 µM (active) in [3]; 17.2 µM (active) in test [4]; 15.3 µM (active) in [6]. In addition, the Potency result in [5], in test [7] and in test [8] was “inactive” each time.
Consider `CC(C)=CCOc1c2occc2cc2ccc(=O)oc12`, for which the Potency entry in test [1], in test [2], in [3], in test [4], in test [9] and in test [10] was “inactive” each time. The Potency entry in test [7] and in [8] was “inactive” in each case. Further, in [5], the Potency was 10.6 µM (active).
Consider `O=[N+]([O-])c1ccccc1CCl`, for which the Potency result in test [1], in [2], in test [3], in test [4], in test [5] and in test [6] was “inactive” each time. Further, the Potency entry in test [8] is “inactive”.
As for `O=S(=O)(Cl)c1ccccc1`, the Potency entry in [1], in [2], in test [3], in [4], in test [5] and in test [6] was “inactive” throughout. The Potency entry in test [7] and in test [8] was “inactive” throughout.
As for `COC(=O)c1cncn1C(C)c1ccccc1` (stereo unspecified), the Potency entry in test [1], in test [2], in test [3], in test [4], in test [5] and in test [7] was “inactive” throughout. For the same compound, in test [8], the Potency result is “inactive”.
Regarding `CCCCCCCCCC(=O)O[C@H]1CC[C@H]2[C@@H]3CCC4=CC(=O)CC[C@@H]4[C@H]3CC[C@]12C`, the Potency result in test [1], in test [2], in test [3], in [4], in test [5] and in test [6] was “inactive” in each case. The Potency entry in [8] is “inactive”.
As to `COc1c(C(C)(C)C)cc([N+](=O)[O-])c(C)c1[N+](=O)[O-]`, the Potency result in [1], in [2], in test [3], in test [4], in test [6] and in [8] was “inactive” each time. Also, in [5], the Potency is 24.1 µM (active).
Take `O=S1OC[C@@H]2[C@H](CO1)[C@]1(Cl)C(Cl)=C(Cl)[C@@]2(Cl)C1(Cl)Cl` (stereo partly specified): the Potency result in test [1], in test [2], in test [3] and in test [4] was “inactive” each time. For the same compound, the Potency was 27.3 µM (active) in test [5], 10.9 µM (active) in [7] and 43.6 µM (active) in test [8].
Regarding `O=NN1CCCCCC1`, the Potency result in test [1], in test [2], in [3], in [6] and in test [8] was “inactive” each time.
On to `CC1C(=O)C[C@]2(C(C)C)C[C@H]12` (stereo partly specified), for which the Potency result in [1], in test [2], in test [3], in [6] and in [8] was “inactive” throughout.
Turning to `Brc1ccc(Oc2ccccc2)cc1`, the Potency entry in test [1], in test [2], in [3], in test [6] and in [8] was “inactive” throughout. The Potency in test [10] is 885 nM (active) and inactive; in test [7] it was 1.25 µM (active).
Regarding `ClCc1cccc(Cl)c1`, the Potency result in test [1], in test [2], in [3], in test [6], in [10] and in test [7] was “inactive” in each case. Further, in test [8], the Potency entry was “inactive”.
On to `CC1Sc2c(C(=O)O)c(=O)c3cc(F)c(N4CCNCC4)cc3n21` (stereo unspecified), for which the Potency entry in [1], in test [2], in [3], in test [5], in test [9] and in test [10] was “inactive” each time. In addition, the Potency result in test [7] and in test [8] was “inactive” in each case.
`CCCN(CC1CC1)c1c([N+](=O)[O-])cc(C(F)(F)F)cc1[N+](=O)[O-]`: the Potency entry in [1], in test [2], in [3], in [4], in test [6] and in [8] was “inactive” in each case. The Potency in [7] was 6.86 µM (active).
Consider `BrCCCCBr`, for which the Potency result in test [1], in [2], in [3], in test [6], in [7] and in test [8] was “inactive” in each case.
As for `CCOC(=O)C(Cl)C(C)=O` (stereo unspecified), the Potency entry in test [1], in [2], in test [3], in test [6] and in test [7] was “inactive” each time.
As to `BrCC(Br)C1CCC(Br)C(Br)C1` (stereo unspecified), the Potency entry in [1], in test [2], in test [3], in test [4], in test [6] and in test [8] was “inactive” throughout. In addition, the Potency in test [7] is 48.3 µM (active).
On to `CCOP(=S)(Oc1ccc([N+](=O)[O-])cc1)c1ccccc1` (stereo unspecified), for which the Potency entry in [1], in test [2], in [3], in [4], in [6] and in [10] was “inactive” each time. In addition, the Potency result in [8] was “inactive”.
In the case of `Clc1cccc(SC2CCNCC2)n1`, the Potency entry in test [1], in test [2], in test [3], in test [6], in test [9] and in test [10] was “inactive” throughout. The Potency entry in [7] and in test [8] was “inactive” throughout.
Take `Cl/C=C\Cl`: the Potency entry in test [1], in [2], in [3], in [7] and in test [8] was “inactive” in each case.
Consider `c1ccoc1`, for which the Potency result in test [1], in test [2], in test [3], in [6], in test [7] and in test [8] was “inactive” throughout.
Take `CO[C@@H]1[C@H](OC(=O)NC(=O)CCl)CC[C@]2(CO2)[C@H]1[C@@]1(C)O[C@@H]1CC=C(C)C`: the activity change, negative = inhibition in test [1] is 2.04% [at 23.6 µM] (inactive). Also, the viability change, negative = cytotoxic is -5.35% [at 19 µM] (inactive) in test [2] and -8.92% [at 19 µM] (inactive) in [6]. Also, the activity change, negative = cytotoxicity in test [3] is -18.3% [at 19 µM] (inactive). Moreover, the activation was -1.38% [at 19 µM] (inactive) in test [5], -7.49% [at 19 µM] (inactive) in test [10] and -6.28% [at 19 µM] (inactive) in test [7].
Turning to `CCOP(=S)(OCC)SCSCC`, the Potency result in test [1], in test [2], in test [3], in test [6] and in test [8] was “inactive” each time.
Consider `COCC(C)N(C(=O)CCl)c1c(C)csc1C` (stereo unspecified), for which the Potency entry in test [1], in test [2], in test [3], in [6], in test [10] and in [8] was “inactive” each time. The Potency in test [9] is 21.7 µM (active).
